Screens: PubChem BioAssay, several laboratories
PABP FP inh = blocks human PABP binding to poly(A) RNA. P11940. fluorescence polarization. calls only at 35 µM. hit rate 1% among 290,000. AID 2014;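 note: calls also rest on retests at 20 µM and on dose response follow-up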
Target sequence (P11940 whole entry, looked up): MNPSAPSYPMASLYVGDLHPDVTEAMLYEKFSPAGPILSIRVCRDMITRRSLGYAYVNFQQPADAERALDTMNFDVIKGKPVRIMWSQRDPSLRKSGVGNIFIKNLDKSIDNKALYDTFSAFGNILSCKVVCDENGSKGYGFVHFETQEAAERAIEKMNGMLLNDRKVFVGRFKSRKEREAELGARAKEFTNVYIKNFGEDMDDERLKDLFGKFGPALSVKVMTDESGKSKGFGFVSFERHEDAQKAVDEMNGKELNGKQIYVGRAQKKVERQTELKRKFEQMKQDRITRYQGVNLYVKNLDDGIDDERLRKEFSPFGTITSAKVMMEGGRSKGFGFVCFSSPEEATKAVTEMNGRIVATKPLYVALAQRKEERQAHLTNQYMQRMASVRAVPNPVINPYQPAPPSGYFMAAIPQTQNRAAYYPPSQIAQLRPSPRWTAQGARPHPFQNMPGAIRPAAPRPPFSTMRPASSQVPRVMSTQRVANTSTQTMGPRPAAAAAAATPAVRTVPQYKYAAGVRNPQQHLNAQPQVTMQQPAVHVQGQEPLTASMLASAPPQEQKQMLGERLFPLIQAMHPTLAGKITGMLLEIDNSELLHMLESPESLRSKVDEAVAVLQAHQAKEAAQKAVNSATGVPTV
PHOSPHO1 inh = PHOSPHO1 (human) inhibition. hit rate 1.1% among 290,000. Q8TCT1. recombinant PHOSPHO1, absorbance phosphatase assay. inhibition, % at 13.3 µM; in the data active = inhibition above about 60%
MLLE-PAM2 inh = inhibitors of microRNA-mediated deadenylation, human PABP1 MLLE binding. hit rate 0.36% among 360,000. P11940. inhibition, % at 20 µM. GST-MLLE / FITC-PAM2 fluorescence polarization. AID 588489; in the data active = inhibition above about 35%, passing the limit was not always enough;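 note: plate controls were DMSO wells with GST-MLLE for no effect and wells lacking GST-MLLE protein for full effect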
HMGR II inh = blocks class II HMG-CoA reductase of Enterococcus faecalis; AID 1066; purified E. faecalis HMGR, NADPH absorbance 340 nm kinetic; inhibition, % at 10 µM; hit rate 0.41% among 190,000;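 active = inhibition above a set limit, the median over all tested compounds plus 3 SD, cut at about 9.5% in these data; inconclusive = no clear call, values can overlap the other calls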;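 note: enzyme runs in reverse so mevalonate oxidation gives rising NADPH absorbance; 0% = complete reaction with DMSO and 100% = background rate lacking mevalonate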
eIF4H inh = inhibitors of RNA binding by human eIF4H. eIF4H fluorescence polarization binding assay. inhibition, % at 35 µM. hit rate 0.94% among 290,000. AID 2012;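 note: calls also rest on retests at 20 µM and on dose response follow-up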
Active calls of the source: *; i = inactive; ? = inconclusive; . = not tested or not shown; + = active, no number. The list is not random: actives were taken first. Their share in the collection is about 2.4%. Unless noted, the rule behind the calls is not given here.

SMILES	PABP FP inh	PHOSPHO1 inh	MLLE-PAM2 inh	HMGR II inh	eIF4H inh
CC(C)(C)OC(=O)C[C@H]1C/C=C\C[C@H](CC(=O)N[C@H](CO)Cc2ccccc2)C(=O)N2CCC[C@@H]2COC1=O	.	.	1	.	.
O=C1CC[C@@H](CN(Cc2ccccc2)Cc2cn[nH]c2-c2cc3ccccc3o2)N1	i	32	17	-2	0
CCOC(=O)CNC(=S)n1cnc(N)n1	i	20	10	-5	-1
CCCCNC(=O)c1cc2cc(CC)ccc2[nH]1	i	19	-13	.	0
CC(C)c1ccc(C2CC(=O)N3CN(Cc4ccco4)CSC3=C2C#N)cc1 (configuration not stated)	i	26	7	-4	14
O=C(CSc1ncccc1-c1nc2ccccc2[nH]1)NCc1ccco1	i	61*	-6	3	12
FC(F)(F)c1cnc(COc2ccc(Cl)cc2Cl)c(Cl)c1	i	37	5	.	1
O=C(Nc1ccc(Cl)cc1)N1CCN(C(=O)C2CCCO2)CC1 (configuration not stated)	i	63*	-8	.	-8
CC(C)c1ccc(S(=O)(=O)NC2CCS(=O)(=O)C2)cc1 (configuration not stated)	.	.	11	.	.
CCSC1=N/C(=C\c2ccc(C(=O)O)cc2)C(=O)S1	i	9	9	-3	2
N#Cc1c(-c2ccco2)cc(-c2cccnc2)nc1N	+	-2	-13	2	96*
CCOC(=O)NC(Nc1sc2c(c1C(N)=O)CCCC2)(C(=O)OCC)C(F)(F)F (configuration not stated)	i	73*	-8	-4	0
COc1ccc(CCNc2nc(-c3ccncc3)cs2)cc1OC	i	13	-7	.	10
CCc1c(C(C)S(=O)(=O)c2ccc(C)cc2)[nH]c(=O)n1-c1ccc(C)cc1 (configuration not stated)	i	90*	21	1	15
CCOc1ccc2nc(N3C(=O)/C(=C/c4ccc(Cl)cc4)NC3=S)sc2c1	i	-53	-22	1	27
Cc1cc(C)n2nc(-c3sccc3-n3c(C)ccc3C)cc2n1	i	37	-34	-6	-7
CN(C=[N+](C)C)c1cccc2c1C(=O)c1ccccc1C2=O	i	-6	86*	3	?
CC(=O)N1CCc2cc(S(=O)(=O)NCC(=O)NCc3ccccc3Cl)ccc21	i	65*	24	.	-19
CC1C(=O)N(Cc2cn(CCC3OCCO3)nn2)CCS(=O)(=O)N1Cc1ccc(-c2ccc(Cl)cc2)cc1 (configuration not stated)	.	.	-13	.	.
O=C(Nc1ccc2c(c1)nc1n2CCN(C2CCCCC2)C1)c1ccco1	i	-77	-29	.	94*
COc1cn(-c2ccccc2)nc1C(=O)Nc1ccc(C)cc1Cl	i	27	-2	.	-3
CCOc1ccc(C2C(C#N)=C(N)SC(N)=C2C#N)cc1OCC	i	-12	-27	-5	122*
CCCCC(CC)CNC(=O)CN1C(=O)NC2(CCc3ccccc32)C1=O (configuration not stated)	i	23	-15	.	-15
O=C(CN1C(=O)NC2(CCSC2)C1=O)N1CCN(c2ccc(F)cc2)CC1 (configuration not stated)	i	99*	-18	.	-2
Cc1cc(C)n(-c2ncc3c(n2)N(CCO)CCOC3=O)n1	i	37	16	.	-4
SMILES	PABP FP inh	PHOSPHO1 inh	MLLE-PAM2 inh	HMGR II inh	eIF4H inh
O=[N+]([O-])c1ccc(Cl)c(/C=N/n2c(C3CCCCC3)n[nH]c2=S)c1	i	103*	-87	0	-1
Cc1cccc(C(c2c(C)nn(-c3ccccc3)c2N)c2c(C)nn(-c3ccccc3)c2N)c1	i	97*	10	-6	2
Cc1ccc2nc(SCC(=O)N3CCC(Cc4ccccc4)CC3)nc(=O)n2c1	.	.	-12	.	.
COc1ccc(NC(=O)c2ccco2)cc1NC(=O)c1ccco1	i	-14	7	0	2
Cc1[nH]c(=S)c(C#N)c(-c2ccco2)c1C(=O)N(C)C	+	61*	16	5	90
O=C1CSC(c2cccnc2)N1c1cccc(Cl)c1 (configuration not stated)	i	34	2	13*	-5
CCCc1nc2ccc(C(=O)OC)cn2c1Cc1ccc(C)cc1	.	.	-18	.	.
O=C1Nc2ccccc2SC(c2ccccc2)C1O (configuration not stated)	+	-7	-3	1	?
CC1(C)CC(N2CCN(Cc3ccccc3)CC2)=CC(=[N+]2CCCCC2)C1	i	34	-105	.	8
COc1ccc(C2c3sc(=O)[nH]c3SC3C(=O)N(c4ccccc4)C(=O)C32)cc1 (configuration not stated)	i	54	26	-2	66*
CCNC(=O)C1CCCN(C(=O)c2ccccc2)CC1 (configuration not stated)	.	.	4	.	.
Cn1c(=O)c(C(=O)Nc2ncccc2O)c(O)c2ccccc21	i	82*	-11	-6	2
COC(=O)/C=C(\C)N=Nc1c(O)[nH]c2ccccc12	+	20	3	.	8.6*
Cc1cccc(/C=N/NC(=O)Cn2nc(C)cc2C)n1	+	5	4	0	102*
COc1ccc(/C=C/C(=O)NC(=S)Nc2ccc(C(=O)O)cc2)cc1	i	67*	31	-4	5
CCOc1ccc(N=C2Sc3nc4ccc(C)cc4cc3CN2CCOC)cc1	i	-22	17	-6	-8
C=CCNC(=S)NNC(=O)c1cccn(Cc2ccc(Cl)c(Cl)c2)c1=O	i	78*	-24	4	-5
Nc1sc2c(c1C(=O)c1ccccc1)CCCC2	i	53	17	0	12
CCn1c2ccccc2c2cc(NC(=O)CSc3nnc(-c4ccccc4OC)n3N)ccc21	i	78*	-21	-5	-2
Cc1sc2ncnc(N3CCC(C(=O)NNC(=O)COc4cccc(C(F)(F)F)c4)CC3)c2c1C	.	.	-4	.	.
CC(=O)C1=C(O)C(=O)N(c2cccc(C(=O)O)c2)C1c1ccc(F)cc1 (configuration not stated)	+	-3	-12	3	?
COc1ccc(C(=O)/C=C/Sc2nc3ccccc3o2)cc1	i	16	4	.	1
Cc1cccn2c(=O)c3cc(C(=O)NCc4ccco4)c(=N)n(CCOCCO)c3nc12	.	.	58*	1	.
CCN1CCc2nc3ccccc3c(C(=O)Nc3ccc(F)cc3)c2C1	i	-19	-5	.	15
